This is an account of results in the supplement of paper PMC8975748.

Counter-ions that a name gives are not always drawn.

The experiment concerns Saccharomyces cerevisiae BY4741 SeMeCo community. The experiment in a line: z-score of subpopulation abundance vs DMSO median, subpopulation auxotrophic for HLUM; higher = larger share of this subpopulation than in DMSO controls. The conditions noted are these: 10 µM; 24 h; SM minimal medium; subpopulation (auxotrophy): HLUM. The gist of the method:
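A community of Saccharomyces cerevisiae BY4741 was built from four plasmids that each restored one auxotrophy and encoded a distinct fluorescent protein. Pre-grown overnight to OD600 1.0 and diluted to 0.3, it was dispensed at 70 µl into 384-well plates acoustically predosed with library drugs for a final 10 µM, and grown 24 h in minimal SM medium. Cells were then paraformaldehyde-fixed and imaged by automated confocal microscopy. Thresholds and autofluorescence correction came from single-auxotroph fluorescent strains, and each subpopulation's abundance was scored as a z-score relative to the vehicle-well median.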
In the case of `CC(C)NC(=N)NC(=N)Nc1ccc(Cl)cc1` [Proguanil], the “z-score of subpopulation abundance” value is -0.44. Regarding `Nc1nc(O)c2ncn(CCC(CO)CO)c2n1` [Penciclovir], the “z-score of subpopulation abundance” value was -0.97. On to `C=CC(C)(O)CCC=C(C)C` (stereo not drawn) [Linalool], for which the “z-score of subpopulation abundance” value was -0.32. Turning to `O=C(N[C@H](CO)[C@H](O)c1ccc([N+](=O)[O-])cc1)C(Cl)Cl` [Chloramphenicol], the “z-score of subpopulation abundance” value is 0.45. For `CCCN1CCCC[C@H]1C(=O)Nc1c(C)cccc1C` [Ropivacaine], the “z-score of subpopulation abundance” value was -0.55. For the compound `O=C(O)c1cc(-c2ccc(F)cc2F)ccc1O` [Diflunisal], the “z-score of subpopulation abundance” value is -0.39. As for `C=C[C@H]1CN2CC[C@H]1C[C@H]2[C@H](O)c1ccnc2ccc(OC)cc12` [Quinine HCl Dihydrate], the “z-score of subpopulation abundance” value worked out at 0.6. Turning to `Cc1nc(=O)c2cc(CN(C)c3ccc(C(=O)N[C@@H](CCC(=O)O)C(=O)O)s3)ccc2[nH]1` [Raltitrexed], the “z-score of subpopulation abundance” value was -1.38. For the compound `CC(C)Cc1ccc(C(C)C(=O)O)cc1` (stereo not drawn) [Ibuprofen Lysine], the “z-score of subpopulation abundance” value is -1.27.

With `CN(C)CCc1c[nH]c2ccc(C[C@H]3COC(=O)N3)cc12` [Zolmitriptan], the “z-score of subpopulation abundance” value was found to be 0.15. For `CNCCCN1c2ccccc2CCc2ccccc21` [Desipramine Hydrochloride], the “z-score of subpopulation abundance” value is -0.78.

Consider `Oc1ccc([C@H]2COc3cc(O)ccc3C2)cc1` [Equol], for which the “z-score of subpopulation abundance” value was determined as 0.35. With `Cc1[nH]c(=O)c(C#N)cc1-c1ccncc1` [Milrinone], the “z-score of subpopulation abundance” value was -1.21. Take `Cc1ccc(O)c([C@H](CCN(C(C)C)C(C)C)c2ccccc2)c1` [Tolterodine tartrate]: the “z-score of subpopulation abundance” value is -0.2.

Take `CCN(CC)CCOC(=O)c1ccc(N)cc1` [Procaine]: the “z-score of subpopulation abundance” value is -0.71. In the case of `O=C(O)c1cc(/N=N/c2ccc(O)c(C(=O)O)c2)ccc1O` [Olsalazine Sodium] it was -0.84; in that of `CCC(C)(Oc1ccc(C2(c3ccc(OC(C)(CC)C(=O)O)cc3)CCCCC2)cc1)C(=O)O` (stereo not drawn) [Clinofibrate], 0.45; in that of `CN(C)[C@@H]1C(=O)C(C(N)=O)=C(O)[C@@]2(O)C(=O)C3=C(O)c4c(O)ccc(Cl)c4[C@@H](O)[C@H]3C[C@@H]12` [Demeclocycline HCl], -0.17. Next, `COc1cc2c(cc1OC)C(=O)C(CC1CCN(Cc3ccccc3)CC1)C2` (stereo not drawn) [Donepezil]: 0.22. `CCn1cc(C(=O)O)c(=O)c2cc(F)c(N3CCNCC3)nc21` [Enoxacin]: the “z-score of subpopulation abundance” value is 0.48. In the case of `NC(=O)[C@@H]1CC[C@@H]2CN1C(=O)N2OS(=O)(=O)O` [Avibactam sodium], the “z-score of subpopulation abundance” value came out at 1.05. With `CN1[C@@H]2CC[C@H]1C[C@@H](OC(c1ccccc1)c1ccccc1)C2` [Benztropine mesylate], the “z-score of subpopulation abundance” value was -0.38. With `C#C[C@]1(O)CC[C@H]2[C@@H]3CCC4=CCCC[C@@H]4[C@H]3CC[C@@]21C` [Lynestrenol], the “z-score of subpopulation abundance” value is -0.6. In the case of `CC(C)(C)C(=O)OCOC(=O)[C@@H]1N2C(=O)[C@@H](/N=C/N3CCCCCC3)[C@H]2SC1(C)C` [Pivmecillinam hydrochloride] it was -0.19; in that of `OC(c1ccccc1)(c1ccccc1)C12CC[N+](CCOCc3ccccc3)(CC1)CC2` [Umeclidinium bromide], -0.28. Next, `OCc1ccccc1O[C@@H]1O[C@H](CO)[C@@H](O)[C@H](O)[C@H]1O` [Salicin]: -0.11; `CN(C)CCc1c[nH]c2ccc(Cn3cncn3)cc12` [Rizatriptan Benzoate]: 0.89; `OCCN(CCO)c1nc(N2CCCCC2)c2nc(N(CCO)CCO)nc(N3CCCCC3)c2n1` [Dipyridamole]: -1.34. Next, `Cn1nnnc1SCC1=C(C(=O)O)N2C(=O)[C@@H](NC(=O)[C@H](OC=O)c3ccccc3)[C@H]2SC1` [Cefamandole nafate]: 0.78.

Turning to `CC(=O)[C@@]1(O)CC[C@H]2[C@@H]3C[C@H](C)C4=CC(=O)CC[C@]4(C)[C@H]3CC[C@@]21C` [Medroxyprogesterone], the “z-score of subpopulation abundance” value was determined as 0.34. As for `CC[N+](CC)(CC)CC` [Tetraethylammonium bromide], the “z-score of subpopulation abundance” value stood at 1.04. For `CCC1(c2ccccc2)C(=O)NCNC1=O` [Primidone], the “z-score of subpopulation abundance” value is 0.15. In the case of `CCCCOc1cc(C(=O)OCCN(CC)CC)ccc1N` [Oxybuprocaine HCl] it was 0.34.
